Measured values as given in the supplement of paper PMC3342239.
Counter-ions that a name gives are not always drawn.

System: Saccharomyces cerevisiae
Assay: fraction of cells in G1 phase (DNA content, flow cytometry); higher = more cells with unreplicated DNA (G1 delay)
Conditions: temperature: 30 C; YPD; JTY2953 pdr5 snq2 (sensitized); drug added to: cultures diluted from stationary phase; 6-7 h
Method in brief: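 For the G1 fraction, the Dean-Jett-Fox G1 peak area was divided by the sum of the G1 and G2/M areas. S. cerevisiae in YPD at 30°C received library drugs and was fixed 6–7 h later for sensitized JTY2953 (diluted 1∶200 from overnight, final 20 µg/ml), 6 h later for dividing JTY2953, or 4.33 h later for BY4741. Fixed cells were stained with SYTOX Green and 10,000 events recorded by flow cytometry.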

SMILES | fraction of cells in G1 phase
COC(=O)Nc1nc2cc(C(=O)c3ccccc3)ccc2[nH]1 [Mebendazol] (67.7277 µM) | 0.352
CCOC(=O)[N-]c1c[n+](N2CCOCC2)no1 [Molsidomine] (82.564 µM) | 0.543
COC(=O)Nc1nc2cc(Sc3ccccc3)ccc2[nH]1 [Fenbendazole] (66.8106 µM) | 0.421
CC(C)C(=O)Nc1ccc([N+](=O)[O-])c(C(F)(F)F)c1 [Flutamide] (72.4068 µM) | 0.526
COC(=O)N/N=C/c1c[n+]([O-])c2ccccc2[n+]1[O-] [Carbadox] (76.2699 µM) | 0.414
COc1cc(C(=O)OCCCN2CCCN(CCCOC(=O)c3cc(OC)c(OC)c(OC)c3)CC2)cc(OC)c1OC [Dilazep] (33.074 µM) | 0.47
CN1CCN(c2c(F)cc3c(=O)c(C(=O)O)cn(CCF)c3c2F)CC1 [Fleroxacin] (54.1497 µM) | 0.479
CN(C)CC/C=C1/c2ccccc2COc2ccc(CC(=O)O)cc21 [Olopatadine] (59.2729 µM) | 0.431
CCn1cc(C(=O)O)c(=O)c2cc(F)c(N3CCNCC3)nc21 [Enoxacin] (62.4364 µM) | 0.512
Cc1ccccc1C(OCCN(C)C)c1ccccc1 (configuration not stated) [Orphenadrine citrate] (43.3369 µM) | 0.522
CC1(C)S[C@@H]2[C@H](NC(=O)COc3ccccc3)C(=O)N2[C@H]1C(=O)O [Pencillin v potassium] (57.2429 µM) | 0.461
Cc1c(-c2cnccn2)ssc1=S [Oltipraz] (88.3617 µM) | 0.503
